RORg inh = inhibitors of mouse ROR gamma transcriptional activity. 5.4% of 310,000 active. Drosophila S2 Gal4-RORgamma UAS-luciferase reporter, 20 h. Potency, µM (series often up to 53.6 µM), for the others: top-dose activity change, negative = inhibition, hits mostly inhibitors; further: potency means the concentration at half of the fitted maximal effect; on the % scale 0 is the no-effect control and ±100 the full control effect; nearly all actives have a fitted effect of over 60% in size
Target sequence (P51450 whole entry, looked up, the tested form may be a part): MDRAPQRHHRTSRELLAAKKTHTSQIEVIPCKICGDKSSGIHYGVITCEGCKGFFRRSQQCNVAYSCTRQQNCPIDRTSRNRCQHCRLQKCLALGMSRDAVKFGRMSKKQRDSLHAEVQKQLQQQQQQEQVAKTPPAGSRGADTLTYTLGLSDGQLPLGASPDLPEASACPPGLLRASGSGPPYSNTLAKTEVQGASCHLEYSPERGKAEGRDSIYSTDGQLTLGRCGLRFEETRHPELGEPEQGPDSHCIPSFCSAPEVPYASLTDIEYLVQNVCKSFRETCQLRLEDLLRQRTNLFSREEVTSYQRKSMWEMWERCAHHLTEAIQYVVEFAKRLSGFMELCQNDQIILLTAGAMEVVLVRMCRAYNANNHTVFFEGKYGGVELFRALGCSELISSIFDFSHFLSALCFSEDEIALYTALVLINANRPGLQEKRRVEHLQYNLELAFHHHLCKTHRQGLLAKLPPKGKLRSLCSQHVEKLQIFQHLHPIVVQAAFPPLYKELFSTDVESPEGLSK
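Schneider cells (Drosophila), stable Gal4 DBD–ROR gamma + UAS-luc; 1 hr cmpd preincubation; Cu2+ induction 700 uM final; 20 hr ambient; luminescence.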
VP16 counter = inhibits Gal4-VP16 luciferase reporter, ROR gamma counter-screen | Drosophila S2 Gal4-VP16 UAS-luciferase, luminescence, 20 h | Potency, µM (titrated, usually from 53.6 µM), inactives show top-dose activity, negative = inhibition, actives largely listed as inhibitors | 3.5% of 310,000 active | AID 2546;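 further: Gal4-VP16 expression switched on by copper sulfate through the metallothionein promoter; potency means the concentration at half of the fitted maximal effect; on the % scale 0 is the no-effect control and ±100 the full control effect; nearly all actives have a fitted effect of over 50% in size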
MCF10A rereplic = induces DNA re-replication in MCF 10a normal breast cells; 2.9% of 350,000 active; MCF 10A DNA re-replication, Hoechst nuclear intensity, 48 h; AID 624296; Potency, µM (doses to about 46.1 µM), inactives show top-dose activity, positive = re-replication, actives largely listed as activators; further: potency means the concentration at half of the fitted maximal effect; % of control where 0% means no effect; nearly all actives have a fitted effect of over 50% in size
SW480 rerep = inducers of DNA re-replication in SW480 colon cancer cells; 1.8% of 340,000 active; Potency, µM (titrated, usually from 46.1 µM), without a hit: top-dose re-replication activation, usual class: activators; SW480 DNA re-replication, Hoechst DNA content imaging, 48 h; AID 624297; further: potency means the concentration at half of the fitted maximal effect; % of control where 0% means no effect; nearly all actives have a fitted effect of over 55% in size
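Quantitative HTS format with DMSO vehicle controls; 48 hr drug incubation at 37 C, then 40 min Hoechst staining and scanning imager measurement at 405 nm excitation.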
IL1B secr inh = blocks inflammasome-driven IL-1 beta release. activity change, % at 57.5 µM. 4.7% of 360,000 active. THP-1 LPS/ATP IL-1B secretion, AlphaLISA, 16 h; stronger effect = lower value. AID 743279; in the data active means activity change below about -50%; inconclusive means mostly about -30% to -49%; further: on the % scale 0 is the no-effect control and ±100 the full control effect
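Secreted IL-1B measured by AlphaLISA bead assay after 16 h compound exposure of THP-1 cells; compounds (final up to 57.5 uM) added 1 h before LPS (250 ng/mL) and ATP (1.25 mM) stimulation; lower signal means less secretion.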
An asterisk follows results filed as active; i = inactive; ? = inconclusive; nt = no result given; [ ] = remark or other dose. The list is not random: actives were taken first. Their share in the collection is about 11%. Unless noted, the call rests on the fitted dose curve; in most records, active means well fitted curve in the direction sought with a large enough effect; inconclusive means small, poorly fitted or top-dose-only effect, or another doubt; inactive means no such curve, though single readings can be large; an effect the other way counts as inactive or inconclusive.

SMILES	RORg inh	VP16 counter	MCF10A rereplic	SW480 rerep	IL1B secr inh
COc1ccc(/C=N/Nc2nc(N3CCCCC3)nc(N3CCCCC3)n2)cc1[N+](=O)[O-]	16µM*	-8%	?	5%	-19
CCCNC(=O)N1N=C(c2ccc(N)cc2)c2cc3c(cc2C1C)OCO3 (configuration not stated)	26%	1%	nt	nt	nt
O=C1CCCC(=NNC(=O)c2cc3ccccc3cc2O)C1	nt	nt	-2%	2%	0
CN(C)c1cccc2c(C=C(C#N)C#N)ccc(N(C)C)c12	-4%	-11%	?	2%	-95*
CC(OC(=O)c1cccc(S(=O)(=O)N(C)C)c1)C(=O)NCc1ccc2c(c1)OCO2 (configuration not stated)	nt	nt	1%	-5%	6
O=C(CCC(=O)N1CCN(S(=O)(=O)c2ccc([N+](=O)[O-])cc2)CC1)N1CCOCC1	nt	nt	19%	-1%	14
Cc1cccn2c(=O)c(/C=C(\C#N)C(=O)NC3CCS(=O)(=O)C3)c(N3CC(C)OC(C)C3)nc12 (configuration not stated)	9%	29%	1.8µM*	?	-6
NC(=O)[C@@H]1CSSCCC(=O)N[C@@H](CCCCN=C(N)N)C(=O)NCC(=O)N[C@@H](CC(=O)O)C(=O)N[C@@H](Cc2c[nH]c3ccccc23)C(=O)N2CCC[C@H]2C(=O)N1	22%	2%	8%	1%	nt
Cc1ccccc1C(=O)N(Cc1cccs1)C1CCS(=O)(=O)C1 (configuration not stated)	-6%	-13%	-4%	-8%	-5
Cc1ccc2oc(=O)c(/C=C(\O)c3cccs3)nc2c1	?	?	?	-25%	nt
Cc1cccn2c(=O)c3cc(C(=O)NCCc4ccccc4)c(=N)n(Cc4ccco4)c3nc12	1%	-18%	13µM*	6.5µM*	4
O=S(=O)(c1ccc(Cl)cc1)N1CCN(Cc2ccc(O)c3ncccc23)CC1	1µM*	2.8µM*	?	?	38
CC(C)N=C(NC#N)SCc1ccccc1F	23%	4%	-18%	-1%	2
CC(C)C[C@@H](COCc1ccc(F)cc1)N1CCN(C(=O)c2cccc(C(F)(F)F)c2)CCC1=O	nt	nt	nt	nt	-13
N#Cc1ccccc1NC(=O)C1SC(=Nc2ccccc2)C(C(=O)Nc2ccc(Cl)cc2)=C1N (configuration not stated)	-1%	-7%	?	2%	-84*
Cc1ccc(S(=O)(=O)n2cc(-c3ccccc3)c3ccccc32)cc1	nt	nt	36%	3.7µM*	69
O=C(c1[nH]c(C(F)(F)F)nc1-c1ccccc1)N1CCC2(CC1)C(=O)NCN2c1ccccc1	nt	nt	nt	nt	34
Cc1nn(-c2ccccc2)c2nc(C(F)F)cc(C(F)F)c12	nt	nt	9%	10%	-14
S=C(NCCCCc1ccccc1)NCc1ccccc1	16µM*	?	-8%	-12%	6
O=C(C[C@@H]1C=C[C@@H](NC(=O)C2CC2)[C@@H](CO)O1)NCc1ccccc1Cl	nt	nt	nt	nt	-5
O=C(O)c1ccc2ccc3ccccc3c2c1	nt	nt	3%	-2%	24
CCOC(=O)N1CCN(C(=O)c2cc(-c3ccc(OCC)cc3)nc3ccccc23)CC1	-23%	?	3.7µM*	4.6µM*	17
CN(Cc1ccco1)c1ncnc2ccc(-c3cccc(NS(C)(=O)=O)c3)cc12	?	5%	nt	nt	nt
COC(=O)C1=C(C)N(CC2CC2)C(=NCc2cccc(Cl)c2)N[C@H]1c1ccccc1	3%	-11%	-21%	?	-62*
O=C(Sc1cccc2cccnc12)c1ccc(F)cc1	1.1µM*	4.5µM*	nt	nt	nt
SMILES	RORg inh	VP16 counter	MCF10A rereplic	SW480 rerep	IL1B secr inh
COc1ccc(NC(=O)Nc2ccc(OC)cc2)cc1	12%	?	-4%	-5%	3
COc1ccc(Cn2c(O)c(C=Nc3ccc(O)cc3)c3ccccc3c2=O)cc1	1%	-28%	6.5µM*	?	-54*
CNC(=S)Nc1cccc(S(=O)(=O)NCc2ccco2)c1	nt	nt	1%	-2%	-11
CCCN1C(=O)c2ccccc2NC1c1cc(OC)c(OC)c(OC)c1 (configuration not stated)	?	-5%	4%	1%	15
Cn1cc(C(=O)c2ccc(Cl)cc2Cl)cc1C(=O)N/N=C(\N)COc1ccc(F)cc1	2.2µM*	2.5µM*	17%	?	-1
C=CCN(c1ccc(F)cc1)S(=O)(=O)c1cc(C(=O)NC2CC2)ccc1Cl	nt	nt	nt	nt	8
CCOc1cc(S(=O)(=O)NCCCN2CCOCC2)c(C)cc1C	-8%	9%	12%	-7%	i
CCOc1cccc2sc(N(CCN(C)C)C(=O)/C=C/c3cccs3)nc12	-35%	-27%	8.2µM*	?	-103*
CCN(CC)C(=O)CSCC(=O)Nc1ccccc1	0%	-4%	8.2µM*	-4%	23
COc1ccc2c(C#CCCO)c(-c3ccc(S(C)(=O)=O)cc3)sc2c1	nt	nt	21µM*	?	16
CN(C)CCCN(C(=O)c1sc2ccccc2c1Cl)c1nc2ccc(F)cc2s1	0%	-9%	20%	?	-81*
COc1ccccc1CN1C(=O)[C@H]2Cc3c([nH]c4ccccc34)C(C)(C)N2C1=O	nt	nt	?	-16%	nt
CCOc1ccc(NC(=O)c2sc3nc(N4CCOCC4)c4c(c3c2N)CCCC4)cc1	2%	3%	23µM*	2.9µM*	4
Clc1ccc(Cn2ncc3c(NCc4ccccc4)ncnc32)cc1	?	4%	6.5µM*	?	-2
Cc1cc(C(=O)Nc2ccc3c(c2)OCCO3)ccc1[N+](=O)[O-]	21%[1.91 µM]	?	-2%	-9%	-13
CCCOP(=O)(c1ccc(N(C)C)cc1)C(O)c1c(Cl)cccc1Cl (configuration not stated)	9%	-5%	0%	-1%	-2
CCOC(=O)c1cnc2ccc(C)cc2c1Nc1ccc(N2CCOCC2)cc1	?	?	21µM*	16%	?
CN(C)CCN(C(=O)c1ccc(S(=O)(=O)N2CCCC2)cc1)c1nc2ccc(Br)cc2s1	-3%	5%	8%	-5%	-55*
CN1CCN(S(=O)(=O)c2ccc(Br)c3ccccc23)CC1	4%	1%	13%	3%	0
C/C(=N\NC(=O)c1ccccc1OCCOc1ccccc1)c1ccccc1F	nt	nt	?	-128%	-65*
N#Cc1ccc(/C=C/C(=O)c2ccccc2)cc1	-79%	?	21µM*	0%	-27
CC1CN(S(=O)(=O)c2cc(C(=O)NCCCN3CCCC3=O)ccc2Cl)CC(C)O1 (configuration not stated)	nt	nt	1%	-4%	33
CC(=O)c1c(COC(=O)c2cccc(C)c2)nc2ccccc2[n+]1[O-]	15%	-29%	15%	0%	28
